Results on seven compounds are retold here after PubChem BioAssay (NCATS).

“And” between values parts separate entries of the source, which are not always exact repeats. Identical values can stand only once. Values without a mark were called inactive. Inconclusive results are not listed. The source made the active and inactive calls. Unless noted, the call rests on the fitted dose curve; in most records, active means well fitted curve in the direction sought with a large enough effect; inconclusive means small, poorly fitted or top-dose-only effect, or another doubt; inactive means no such curve, though single readings can be large; an effect the other way counts as inactive or inconclusive.

Test [1] is described as follows: Cell Proliferation Assay against the TMD8 Cell Line (Caspase readout at 8 hrs) (AID 651713).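 Further: 0% = DMSO and 100% = 9.2 µM bortezomib caspase signal.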 Summed up:
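TMD8 cells in RPMI plus 5% FBS were treated with compound for 8 h at 37C. Caspase 3/7 activation was read by Caspase-Glo luminescence. Percent activity was scaled from DMSO (0%) to 9.2 uM bortezomib final (100%).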

Test [2] deals with Tyrosine-protein kinase Yes (Homo sapiens) (UniProt P07947). In words: qHTS for small molecule inhibitors of Yes1 kinase: Primary Screen (AID 686947).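 Further: plate controls were DMSO with enzyme for no effect and no-enzyme DMSO wells for full effect; nearly all actives have a fitted effect of over 60% in size.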 The gist of the method:
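Yes1 (4 nM) preincubated 20 min with compound, then 60 min room-temperature reaction with 0.1 mM ATP and 0.3 mg/mL poly(E4Y) in pH 7.5 Tris, 10 mM MgCl2. ADP measured by ADP-Glo luminescence, normalised to enzyme/no-enzyme controls.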

The nature of test [3]: qHTS for small molecule inhibitors of Yes1 kinase: Counter Assay (AID 686950).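 Further: no kinase present so only ADP-Glo detection of a fixed ADP amount is tested; luminescence from ADP-Glo reporting ADP in a fixed ATP and ADP mixture; series mostly up to about 77 µM; 0% = DMSO wells with ATP plus ADP and -100% = ATP-only wells without ADP.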 Summed up:
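Luminescence read-out from ADP-Glo quantifies a fixed ADP amount (0.02 mM ADP with 0.08 mM ATP) after 60 min at room temperature; signal is normalized between DMSO wells with ATP/ADP and with 0.1 mM ATP alone.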
(In qHTS, concentration-response curves come from the screen itself.)

The nature of test [4]: qHTS for Activators of Parkin Expression: LOPAC Validation Assay (NLuc Reporter) (AID 720572;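 further: 0% = DMSO and 100% = positive control compound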). The gist of the method: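 Parkin promoter-driven FLuc/NLuc neuronal reporter cells; 24 h plating, 7-pt dose response, 24 h at 37 C/5% CO2; FLuc then NanoLuc reagent, 10 min each, luminescence; DMSO/positive control normalized.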
Test [5] in a line: qHTS for Activators of Parkin Expression: LOPAC Validation Assay (FLuc Reporter) (AID 720573;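 further: 0% = DMSO and 100% = positive control compounds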). The gist of the method: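 A neuronal cell line harbouring FLuc and NLuc reporters behind the Parkin promoter was exposed to compounds for 24 h. Firefly luciferase signal, measured after 10 min with detection reagent, was scaled to DMSO and positive-control wells.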
The target of test [6] is T1, Hexokinase-4 (Homo sapiens) + Glucokinase regulatory protein (Homo sapiens) (UniProt P35557+Q14397). Briefly: qHTS assay for inhibitors of recombinant human GCK-GKRP interaction: Diaphorase-coupled assay (AID 743205). The gist of the method: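 Inhibitors of the GCK–GKRP complex relieve GKRP suppression of GCK, detected through a G6PDH–diaphorase cascade reducing resazurin. Human GST-GCK and FLAG-GKRP are used at 10 nM with 5 mM glucose and 0.4 mM ATP.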
T1 sequence (P35557 whole entry, looked up): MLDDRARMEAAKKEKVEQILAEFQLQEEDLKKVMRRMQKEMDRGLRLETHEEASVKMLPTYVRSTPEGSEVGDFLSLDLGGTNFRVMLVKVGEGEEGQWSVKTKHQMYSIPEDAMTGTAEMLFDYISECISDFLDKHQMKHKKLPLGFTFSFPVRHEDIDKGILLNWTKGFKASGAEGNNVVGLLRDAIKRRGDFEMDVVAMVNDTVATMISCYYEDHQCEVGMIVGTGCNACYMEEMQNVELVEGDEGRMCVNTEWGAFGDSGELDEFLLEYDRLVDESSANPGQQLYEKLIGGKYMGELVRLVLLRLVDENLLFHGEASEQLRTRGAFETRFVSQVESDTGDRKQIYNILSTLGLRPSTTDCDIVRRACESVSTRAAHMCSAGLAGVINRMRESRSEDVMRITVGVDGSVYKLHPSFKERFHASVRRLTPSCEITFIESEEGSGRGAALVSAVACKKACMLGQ
T1 sequence (Q14397 whole entry, looked up): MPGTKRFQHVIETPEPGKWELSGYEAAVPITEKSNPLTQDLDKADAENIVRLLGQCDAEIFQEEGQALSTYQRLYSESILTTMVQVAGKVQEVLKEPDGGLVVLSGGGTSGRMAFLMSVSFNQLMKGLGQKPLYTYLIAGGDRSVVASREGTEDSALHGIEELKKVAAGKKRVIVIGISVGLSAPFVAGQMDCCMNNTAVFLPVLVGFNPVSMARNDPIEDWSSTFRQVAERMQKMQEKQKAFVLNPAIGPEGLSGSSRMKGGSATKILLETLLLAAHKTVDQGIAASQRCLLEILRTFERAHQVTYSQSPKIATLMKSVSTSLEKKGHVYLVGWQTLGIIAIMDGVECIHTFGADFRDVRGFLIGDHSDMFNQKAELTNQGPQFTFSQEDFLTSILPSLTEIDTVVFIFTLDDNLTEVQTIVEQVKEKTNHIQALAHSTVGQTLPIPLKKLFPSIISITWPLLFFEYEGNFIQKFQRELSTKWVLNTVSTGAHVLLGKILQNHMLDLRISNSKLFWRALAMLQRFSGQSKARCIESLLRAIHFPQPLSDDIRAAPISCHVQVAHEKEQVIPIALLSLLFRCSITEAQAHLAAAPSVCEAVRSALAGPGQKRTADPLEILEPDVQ

The target of test [7] is T1, Hexokinase-4 (Homo sapiens) + Glucokinase regulatory protein (Homo sapiens). In words: qHTS assay for inhibitors of recombinant human GCK-GKRP interaction: ADP-Glo assay (AID 743206).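 Further: plate controls were DMSO plus enzyme for no effect and no enzyme for full effect.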 The gist of the method:
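GST-GCK and FLAG-GKRP (15 nM each in the dispensed mix, with 2 uM S6P) react with 0.4 mM ATP and 5 mM glucose (final) in Hepes pH 7.6 for 60 min at room temperature. ADP is measured by ADP-Glo luminescence.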

The target is the same in test [8]. Briefly: qHTS assay for inhibitors of recombinant human GCK-GKRP interaction: HTRF assay (AID 743207).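 Further: 0% = DMSO with GCK present and -100% = DMSO wells lacking GCK.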 Summed up:
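Steps: dispense GCK–GKRP complex (5 nM each, GST- and FLAG-tagged) with 2 uM S6P; pin in compounds; add XL665/Eu-cryptate-labelled antibodies; incubate 60 min at room temperature; read time-resolved FRET at 665 and 615 nm.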

The nature of test [9]: qHTS assay for small molecule agonists of the antioxidant response element (ARE) signaling pathway (AID 651741; active means well fitted activation curve with a large enough effect in the signal ratio; the % refers to the signal ratio; further: potency means the concentration at half of the fitted maximal effect; on activation: % of control where 0% means no effect). Summed up:
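Quantitative HTS in HepG2 cells stably expressing an ARE-beta-lactamase reporter; 16 h compound exposure at 37 C, followed by 2 h room-temperature incubation with LiveBLAzer B/G FRET substrate and fluorescence measurement.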

The nature of test [10]: qHTS assay for small molecule activators of the nuclear factor-kappa B (NF-kB) signaling pathway (AID 651749; active means well fitted activation curve with a large enough effect in the signal ratio; the % refers to the signal ratio; further: series mostly up to about 77 µM; % of control where 0% means no effect). To be noted: NF-kB-bla ME-180 cells, beta-lactamase FRET ratio, 16 h; stronger effect = higher value. Summed up:
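Readout: beta-lactamase reporter driven by an NF-kB response element, detected fluorescently as loss of FRET. Cells were the ME-180 line, treated 16 hr at 37C with pin-transferred compound.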

Test [11] can be described thus: qHTS assay for small molecule disruptors of the mitochondrial membrane potential - 1 hr assay (AID 651754; calls by dose curve; further: on the % scale 0 is the no-effect control and ±100 the full control effect; nearly all actives have a fitted effect of over 35% in size). Summed up:
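HepG2 cells, attached overnight, were exposed to compound for 1 hr at 37C, then stained 30 min with a potentiometric dye. Ratio of red aggregate (590nm) to green monomer (535nm) fluorescence reports membrane potential; collapse shifts signal toward green.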

The nature of test [12]: qHTS assay for small molecule disruptors of the mitochondrial membrane potential - 5 hr assay (AID 651755; calls by dose curve; further: on the % scale 0 is the no-effect control and ±100 the full control effect; nearly all actives have a fitted effect of over 40% in size). Summed up: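 HepG2, 2,000 cells/well, overnight attach; cpd or DMSO 5 hr, 37C/5% CO2; Mito-MPS 30 min 37C; fluor 490/535 + 540/590 nm.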
Test [13] deals with Peroxisome proliferator-activated receptor alpha (Homo sapiens) (UniProt Q07869). Briefly: qHTS assay for small molecule agonists of the peroxisome proliferator-activated receptor alpha (PPARalpha) signaling pathway (AID 651778). Further: % of control where 0% means no effect. Particulars: PathHunter PPARalpha complementation, chemiluminescence, 6 h; max response: stronger effect = higher value. Summed up:
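Chemiluminescence from complemented enzyme reported PPARalpha activation in cells after 6 hr of compound treatment at 37 C. The detection reagent was incubated for 60 min at room temperature, and compounds were scored as agonists.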

For test [14], the target named is Nuclear receptor ROR-gamma (Homo sapiens) (UniProt P51449). In words: qHTS assay for small molecule antagonists of the retinoid-related orphan receptor gamma (ROR-gamma) signaling pathway (AID 651802). Further: nearly all actives have a fitted effect of over 60% in size. Further: potency means the concentration at half of the fitted maximal effect. Summed up:
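CHO cells with TET-inducible ROR-gamma and RORE-luciferase reporter, dosed then doxycycline-induced. After 16 h at 37C, One-Glo luminescence read; decreased signal indicates antagonism.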

Test [15] in a line: qHTS assay for small molecule agonists of the antioxidant response element (ARE) signaling pathway measured by Nrf2-dependant transcriptional activity - cell viability counter screen (AID 720653; active means well fitted curve in the direction sought with a large enough effect in the repeat runs; an effect the other way counts as inactive or inconclusive; further: on the % scale 0 is the no-effect control and ±100 the full control effect). Particulars: ARE-bla HepG2 viability, CellTiter-Glo ATP luminescence, 16 h; stronger effect = lower value. The gist of the method:
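Cytotoxicity counter screen: intracellular ATP quantified by CellTiter-Glo luminescence in the same ARE-bla HepG2 plates, after 16 h compound exposure and a 2 h beta-lactamase substrate step.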

Test [16] in a line: qHTS assay for small molecule activators of the p53 signaling pathway (AID 651743; active means well fitted activation curve with a large enough effect in the signal ratio, not every such curve was filed as active; the % refers to the signal ratio; further: series mostly up to about 92 µM; % of control where 0% means no effect). Particulars: HCT-116 p53RE-bla, beta-lactamase FRET ratio, 16 h; activation: stronger effect = higher value. Summed up: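 Read-out is fluorescence intensity from the LiveBLAzer B/G FRET substrate, added for 2 hours at room temperature after HCT-116 p53RE-bla cells had been incubated with compounds for 16 hours at 37 C.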

Test [17] in a line: qHTS assay for environmental chemicals that activate the Aryl hydrocarbon Receptor (AhR) signaling pathway (AID 651777). Further: % of control where 0% means no effect; nearly all actives have a fitted effect of over 15% in size. Particulars: 1A2-DRE human hepatoma cells, luciferase, 24 h; activation: stronger effect = higher value. Summed up: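 Induction of CYP1A2 transcription through AhR is detected by luciferase in 1A2-DRE hepatoma cells. Compounds or DMSO act for 24 hr at 37 C before a 30 min One-Glo step at room temperature.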

Test [18] is described as follows: qHTS assay for small molecule agonists of the antioxidant response element (ARE) signaling pathway measured by Nrf2-dependant transcriptional activity (AID 720636; active means well fitted curve in the direction sought with a large enough effect in the repeat runs; an effect the other way counts as inactive or inconclusive;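 further: HepG2 cells with an ARE-driven luciferase reporter; % of control where 0% means no effect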). Summed up: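 We exposed ARE-luc HepG2 cells, seeded in assay medium with 1% dialyzed FBS and allowed 6 hr to adhere, to test compounds overnight (16 hr, 37 C) before measuring luciferase with ONE-Glo.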

The target of test [19] is Tumor necrosis factor (Homo sapiens) (UniProt P01375). Briefly: qHTS assay to identify small molecules that stimulate Tumor Necrosis Factor-alpha (TNF-alpha) secretion (AID 651757; active means well fitted curve in the direction sought with a large enough effect in the signal ratio; the % refers to the signal ratio; further: 0% is about no effect). The gist of the method:
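THP-1 cells (3000/well) exposed to compounds 17 hrs at 37 C. Secreted TNF-alpha detected by HTRF with cryptate- and XL665-labeled anti-TNF-alpha antibodies after 3 hr at room temperature.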

A short description of test [20]: qHTS assay for small molecule antagonists of the retinoid-related orphan receptor gamma (ROR-gamma) signaling pathway - cell viability counter screen (AID 720652; active means well fitted curve in the direction sought with a large enough effect in the repeat runs; an effect the other way counts as inactive or inconclusive;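 further: series mostly up to about 92 µM; compound exposure lasted 16 hr before ATP read; on the % scale 0 is the no-effect control and ±100 the full control effect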). Summed up:
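CHO cells carrying TET-inducible ROR and RORE-luciferase reporter, plated 5 hr, then dosed with compound plus doxycycline. After 16 hr at 37 C, viability read as intracellular ATP by CellTiter-Glo luminescence.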

Sequence of Tumor necrosis factor (Homo sapiens) (P01375 whole entry, looked up): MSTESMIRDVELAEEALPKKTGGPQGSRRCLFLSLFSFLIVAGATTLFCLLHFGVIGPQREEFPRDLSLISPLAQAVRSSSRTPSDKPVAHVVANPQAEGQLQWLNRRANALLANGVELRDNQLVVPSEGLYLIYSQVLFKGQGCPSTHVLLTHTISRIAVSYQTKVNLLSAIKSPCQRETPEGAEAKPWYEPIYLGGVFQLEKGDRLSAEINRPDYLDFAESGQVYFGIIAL
Sequence of Peroxisome proliferator-activated receptor alpha (Homo sapiens) (Q07869 whole entry, looked up): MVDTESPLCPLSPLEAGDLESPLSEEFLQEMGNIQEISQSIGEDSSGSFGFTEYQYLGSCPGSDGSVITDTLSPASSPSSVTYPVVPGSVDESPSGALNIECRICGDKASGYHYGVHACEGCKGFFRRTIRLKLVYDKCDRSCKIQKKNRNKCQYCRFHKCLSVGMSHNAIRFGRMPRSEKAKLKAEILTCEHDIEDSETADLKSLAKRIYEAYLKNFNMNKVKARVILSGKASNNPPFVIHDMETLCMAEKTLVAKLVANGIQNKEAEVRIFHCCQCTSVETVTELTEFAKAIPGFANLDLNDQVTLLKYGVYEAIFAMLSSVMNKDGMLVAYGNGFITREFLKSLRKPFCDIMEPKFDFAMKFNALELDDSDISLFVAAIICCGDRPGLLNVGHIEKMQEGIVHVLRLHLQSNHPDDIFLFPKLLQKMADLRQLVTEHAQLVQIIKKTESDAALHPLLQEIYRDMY
Sequence of Nuclear receptor ROR-gamma (Homo sapiens) (P51449 whole entry, looked up): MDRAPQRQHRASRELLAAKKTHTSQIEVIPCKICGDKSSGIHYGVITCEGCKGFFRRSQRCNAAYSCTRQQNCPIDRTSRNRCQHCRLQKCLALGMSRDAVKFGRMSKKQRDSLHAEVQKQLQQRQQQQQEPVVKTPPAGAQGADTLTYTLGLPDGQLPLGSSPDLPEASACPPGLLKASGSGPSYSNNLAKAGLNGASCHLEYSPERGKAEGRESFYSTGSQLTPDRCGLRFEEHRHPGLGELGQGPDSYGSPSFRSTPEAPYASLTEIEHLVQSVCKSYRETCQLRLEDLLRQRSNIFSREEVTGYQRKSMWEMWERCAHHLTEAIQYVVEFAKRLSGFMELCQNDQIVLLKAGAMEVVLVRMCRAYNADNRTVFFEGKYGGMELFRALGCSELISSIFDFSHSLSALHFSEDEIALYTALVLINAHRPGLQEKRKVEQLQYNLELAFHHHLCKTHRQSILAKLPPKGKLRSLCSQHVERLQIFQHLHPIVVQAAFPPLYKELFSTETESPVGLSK
Sequence of Tyrosine-protein kinase Yes (Homo sapiens) (P07947 whole entry, looked up): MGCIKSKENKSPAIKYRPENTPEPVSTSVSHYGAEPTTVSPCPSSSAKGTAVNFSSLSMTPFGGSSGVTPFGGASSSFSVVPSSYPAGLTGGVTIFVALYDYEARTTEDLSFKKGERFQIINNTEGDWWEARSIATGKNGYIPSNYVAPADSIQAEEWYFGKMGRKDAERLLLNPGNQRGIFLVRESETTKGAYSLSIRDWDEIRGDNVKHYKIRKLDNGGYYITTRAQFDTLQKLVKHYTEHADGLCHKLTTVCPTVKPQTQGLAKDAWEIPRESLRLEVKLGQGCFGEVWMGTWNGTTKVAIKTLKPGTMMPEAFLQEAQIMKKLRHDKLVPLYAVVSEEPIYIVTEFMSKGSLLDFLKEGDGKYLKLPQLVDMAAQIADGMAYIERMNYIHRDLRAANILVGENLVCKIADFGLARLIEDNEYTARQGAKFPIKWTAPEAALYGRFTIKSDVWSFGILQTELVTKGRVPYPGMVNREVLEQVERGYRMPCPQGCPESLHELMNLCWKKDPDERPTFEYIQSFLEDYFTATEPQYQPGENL

Turning to `COc1cc2c(cc1O)CC[C@@H]1[C@@H]2CC[C@]2(C)[C@@H](O)CC[C@@H]12`, in test [1], the Potency entry was “inactive”. Besides, the call in [2], in test [3], in [4], in test [5], in [6] and in [7] was inactive. The result in test [8] was inactive.

For `Oc1ccc(O)cc1`, the Potency in test [9] was 2.11 µM (active); in test [14], 10.6 µM (active). Further, in [10], the activation is -1.26%. Besides, the Potency result in test [11] and in test [12] was “inactive” in each case. Besides, the max response is -2.94% in test [13] and -23.3% in test [15]. The outcome in test [4], in test [5], in test [6], in [7] and in test [8] was inactive.

In the case of `CC(C)(Oc1ccc(Cl)cc1)C(=O)O`, the Potency result in test [9] and in test [18] was “inactive” throughout. For the same compound, the values for the activation in [16] and in test [17] were 0.845% and -2.05%, respectively. In addition, the max response in test [13] is 8.18%; in test [15], 10.5%.

For the compound `C=CCc1ccc(O)c(OC)c1`, the Potency entry in test [9], in test [14], in [18] and in test [20] was “inactive” in each case. Also, the activation is 0.303% and -4.38% in test [16]; 1.13% and 0.0788% in test [17]. For the same compound, the call in test [19] was inactive. For the same compound, the max response is -0.867% and -4.24% in test [13]; -2.21% and -7.34% in test [15].

Regarding `CC(=O)Oc1ccc(C(c2ccc(OC(C)=O)cc2)c2ccccn2)cc1`, the results for the activation in [16] and in [17] were 13.1% and 0.887%, respectively. The Potency result in test [11], in test [12], in test [14], in test [18] and in test [20] was “inactive” in each case. Moreover, in [19], the result was inactive. Moreover, the max response was -4.57% in test [13] and 4.78% in [15].

Take `CN(C)C(=S)SC(=S)N(C)C`: the activation in test [16] was -1.54%; in test [10], -1.81%; in test [17], -0.314%. In addition, the max response in [13] was 0.0294%; in [15], 4.33%. Further, the Potency entry in [18] is “inactive”.

For `O=c1ccc2ccccc2o1`, in test [9], the Potency is 501 µM (active). The activation in test [16] was -4.62% and -2.73% and -3.41%; in test [10] it was -0.596% and -0.85% and -2.41%; in test [17], -0.0038% and -0.214% and 9.96%. Moreover, the result in [19] was inactive. Besides, the max response in test [13] was -5.67% and -0.649% and -3.56%; in test [15], 0.83% and -14.1% and -0.794%. Also, the Potency result in test [14], in test [18] and in test [20] was “inactive” each time.
